“And” between values parts separate entries of the source, which are not always exact repeats. Equal entries are not always repeated. Records with an inconclusive call do not appear. Some compounds were tested as several samples or in several runs, with calls that do not always agree. The source made the active and inactive calls. Unless noted, calls come from the whole dose curve; as a rule, active = well fitted curve in the direction sought with a large enough effect in the repeat runs; inconclusive = weak or mixed curves; inactive = no such curve, though single readings can be large; an effect the other way counts as inactive or inconclusive.
Tests used:
[1] = qHTS assay for small molecules that induce genotoxicity in human embryonic kidney cells expressing luciferase-tagged ATAD5 (AID 651632); note: nearly all actives have a fitted effect of over 15% in size; note: potency is the fitted concentration of half-maximal effect
Procedure, shortened: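 DMSO vehicle served as the control. HEK293T reporter cells, 16 hr at 37C, then 30 min Amplite at room temperature; ATAD5 induction is measured as luciferase activity.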

[2] = qHTS assay for small molecule agonists of the p53 signaling pathway - cell viability (AID 651633; calls by dose curve; note: nearly all actives have a fitted effect of over 30% in size; note: potency is the fitted concentration of half-maximal effect)
Procedure, shortened: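 Viability counter-read: CellTiter-Glo luminescence (30 min, room temperature) in the same p53RE-bla plates. These plates had been exposed to compounds for 16 h at 37 C.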

[3] = qHTS assay for small molecules that induce genotoxicity in human embryonic kidney cells expressing luciferase-tagged ATAD5 - cell viability (AID 651634; calls by dose curve; note: nearly all actives have a fitted effect of over 25% in size; note: potency is the fitted concentration of half-maximal effect)
Procedure, shortened: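 Here HEK293T cells with the ATAD5 luciferase reporter are incubated with test compounds for 15.5 hr, and cytotoxicity is then gauged by measuring protease activity in live cells using fluorescence.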

[4] = qHTS assay for small molecule disruptors of the mitochondrial membrane potential - cell viability (AID 720634; calls by dose curve; note: nearly all actives have a fitted effect of over 20% in size; note: potency is the fitted concentration of half-maximal effect)
Procedure, shortened: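 Viability of HepG2 cells is scored from ATP content by luminescence; cells are exposed to compound for 1 hr at 37 C and 5% CO2, then dosed with m-MPI dye before the CellTiter-Glo reagent.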

[5] = qHTS assay for small molecule disruptors of the mitochondrial membrane potential (AID 720635); note: potency is the fitted concentration of half-maximal effect
Procedure, shortened: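 Mitochondrial membrane potential tracked with Mito-MPS dye, red aggregates (ex 540/em 590 nm) against green monomers (ex 490/em 535 nm). Compound treatment 1 hr at 37C, dye 30 min in HepG2.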

[6] = qHTS assay to test for compound auto fluorescence at 590 nm (red) in HepG2 cells (AID 720674)
Procedure, shortened: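 Red autofluorescence (Ex/Em 540/590 nm, Rose Bengal sodium equivalents) was measured in HepG2 cells, 2,000 per well in MEM plus 10% FBS, plated overnight at 37 C. Readings were taken 1 hr after adding 23 nL compound or DMSO, at 37 C and 5% CO2.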

[7] = qHTS assay to test for compound auto fluorescence at 535 nm (green) in HepG2 cells (AID 720675)
[8] = qHTS assay to test for compound auto fluorescence at 460 nm (blue) in HEK293 cells (AID 720678)
Procedure, shortened: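 HEK293, 2,000 cells/well, 10% dialyzed FBS; attach 4-5 hr 37C; pin compound or DMSO; o/n 37C/5% CO2; fluorescence 405/460 nm; triamterene-equivalent units.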

[9] = qHTS assay to test for compound auto fluorescence at 590 nm (red) in HEK293 cells (AID 720679)
Procedure, shortened: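 Intensity at 540nm excitation and 590nm emission is reported as Rose Bengal sodium-equivalent autofluorescence. Measurements followed overnight exposure (37C, 5% CO2) of HEK293 cells, 2,000 per well, to 23 nL compound.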

Measured: Potency

Cc1ccc(O)c(-n2nc3ccccc3n2)c1
active: [1] 9.44 µM and 6.11 µM | [4] 30.6 µM | [5] 21.1 µM and 60.6 µM and 30.6 µM
inactive: all other assays above

CCCCOCCOCCOC(C)=O
not listed: [7]
inactive: all other assays above

COCCOCCOC
not listed: [7]
inactive: all other assays above

C=C(C)OC(C)=O
inactive: all assays above

COc1cc(O)c(C(=O)c2ccccc2)cc1S(=O)(=O)O
inactive: all assays above

N[C@@H](Cc1c[nH]c2ccc(O)cc12)C(=O)O
active: [5] 26.6 µM and 941 nM
inactive: all other assays above

O=C(O)CCCCC1CCSS1 (stereo not drawn)
inactive: all assays above

OCCCc1ccccc1
inactive: all assays above

NC(=O)c1ccc([N+](=O)[O-])cc1Cl
inactive: all assays above

Cn1cnc2c1c(=O)[nH]c(=O)n2C
inactive: all assays above

C=CC(=O)NC(C)(C)CS(=O)(=O)O
inactive: all assays above

COc1ccc(C(=O)c2ccccc2)c(O)c1
inactive: all assays above

CCCCCCCCCCCCCC(=O)OC(C)C
inactive: all assays above

COc1cc(C=O)ccc1O
inactive: all assays above

CCCCOC(=O)CCCCCCCCC(=O)OCCCC
inactive: all assays above

CCCCCCCCCCCCCCCCCC(=O)OCC(O)CO (stereo not drawn)
inactive: all assays above

CC(C)CC(C)CC(O)CC(C)C (stereo not drawn)
not listed: [7]
inactive: all other assays above

CC1=C(/C=C/C(C)=C/C=C/C(C)=C/C(=O)O)C(C)(C)CCC1
inactive and 68.7 µM (active): [2]
inactive and 27.3 µM (active): [5]
inactive: all other assays above

CC(C)=CCC/C(C)=C/CO
not listed: [5] | [7]
inactive: all other assays above

Nc1ccc(N=Nc2ccccc2)c(N)n1
active: [1] 11.9 µM and 8.68 µM and 9.69 µM | [3] 23.7 µM and 54.8 µM | [5] 10.6 µM and 30.8 µM and 19.3 µM
not listed: [7]
inactive: all other assays above

COc1cc2c(c(OC)c1OC)-c1ccc(OC)c(=O)cc1[C@@H](NC(C)=O)CC2
active: [1] 266 nM and 48 nM and 54.5 nM | [3] 335 nM and 9.6 nM and 7.7 nM | [5] 3.35 µM and 1.52 µM and 1.37 µM
not listed: [7]
inactive: all other assays above

CC(C)Cc1ccc(C(C)C(=O)O)cc1 (stereo not drawn)
not listed: [7]
inactive: all other assays above

Cc1cccc2ccccc12
not listed: [7]
inactive: all other assays above

C[C@]12C=CC(=O)C=C1CC[C@@H]1[C@@H]2C(=O)C[C@@]2(C)[C@H]1CC[C@]2(O)C(=O)CO
not listed: [7]
inactive: all other assays above

N[C@@H](Cc1c[nH]c2ccccc12)C(=O)O
not listed: [1] | [7]
inactive: all other assays above

C[C@]12CC[C@@H]3c4ccc(O)cc4C[C@@H](CCCCCCCCCS(=O)CCCC(F)(F)C(F)(F)F)[C@H]3[C@@H]1CC[C@@H]2O (stereo partly drawn)
active: [5] 2.66 µM and 2.73 µM
not listed: [4]
inactive: all other assays above

CC(=O)/C=C/C1=C(C)CCCC1(C)C
not listed: [5] | [7]
inactive: all other assays above

Cc1cnc(NC(=O)C2=C(O)c3ccccc3S(=O)(=O)N2C)s1
not listed: [3] | [5] | [7]
inactive: all other assays above

C[C@]12CC[C@@H]3c4ccc(O)cc4CC[C@H]3[C@@H]1CCC2=O
active: [5] 13.3 µM and 6.87 µM
inactive: [3] | [4] | [6] | [8] | [9]

O=C(O)Cc1cccc2ccccc12
not listed: [5]
inactive: all other assays above

COc1ccc(O)cc1
not listed: [7]
inactive: all other assays above

O=C1OC(c2ccc(O)cc2)(c2ccc(O)cc2)c2ccccc21
active: [5] 21.1 µM and 48.2 µM and 68.6 µM
not listed: [7]
inactive: all other assays above

CN/C(=C\[N+](=O)[O-])NCCSCc1ccc(CN(C)C)o1
not listed: [3] | [7]
inactive: all other assays above

CCn1cc(C(=O)O)c(=O)c2ccc(C)nc21
not listed: [2] | [3]
inactive: all other assays above

CN(C)C=O
not listed: [4] | [5] | [7]
inactive: all other assays above

C=CCOC(=O)CC(C)C
not listed: [7]
inactive: all other assays above

c1ccc2[nH]c(-c3cscn3)nc2c1
not listed: [1] | [5]
inactive: all other assays above

CC(O)COc1ccccc1 (stereo not drawn)
not listed: [7]
inactive: all other assays above

CCCCNC(=O)NS(=O)(=O)c1ccc(N)cc1
not listed: [7]
inactive: all other assays above

NCCNc1cccc2ccccc12
not listed: [5]
inactive: all other assays above

O=c1c(-c2ccc(O)cc2)coc2cc(O)cc(O)c12
active: [5] 5.96 µM and 1.07 µM and 8.63 µM
not listed: [1] | [3]
inactive: all other assays above

CN(C)Cc1cc(CN(C)C)c(O)c(CN(C)C)c1
not listed: [7]
inactive: all other assays above

CC(=O)CCC(C)C
not listed: [7]
inactive: all other assays above

CCCCCCCCOc1ccc(C(=O)c2ccccc2)c(O)c1
inactive and 61.1 µM (active): [5]
not listed: [7]
inactive: all other assays above

CCc1cc(C(N)=S)ccn1
not listed: [1] | [7]
inactive: all other assays above

COC1=CC(=O)C[C@@H](C)[C@]12Oc1c(Cl)c(OC)cc(OC)c1C2=O
not listed: [1] | [2] | [7]
inactive: all other assays above

CC1=NN(c2ccccc2)C(=O)C1
active: [5] 11.9 µM and 61.5 µM
not listed: [7]
inactive: all other assays above

O=C(OCc1ccccc1)c1ccccc1
not listed: [7]
inactive: all other assays above
